Several values for one entry are separate records, joined by “and”; a condition that tells them apart may be missing. Identical values can stand only once. Inconclusive results are not listed. Entries that show only a call come without a potency. More than one record can exist for a structure, and the calls need not agree. Activity calls are given as the source filed them. Unless noted, calls follow the shape of the dose curve; as a rule, active = well fitted curve in the direction sought with a large enough effect in the repeat runs; inconclusive = weak or mixed curves; inactive = no such curve, though single readings can be large; an effect the other way counts as inactive or inconclusive.
Legend:
[1] = biological target: Peroxisome proliferator-activated receptor delta (Homo sapiens) (UniProt Q03181); test: qHTS assay to identify small molecule agonists of the peroxisome proliferator-activated receptor delta (PPARd) signaling pathway (AID 743212; calls by dose curve)
Method in brief: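 Cells expressing a UAS-driven beta-lactamase reporter (PPARd-bla HEK293H) were given test compounds after a 5 h settle and kept at 37 C. Reporter activity was then measured as FRET fluorescence using LiveBLAzer B/G substrate.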

[2] = qHTS assay to identify small molecule antagonists of the peroxisome proliferator-activated receptor delta (PPARd) signaling pathway - cell viability counter screen (AID 743213); also: nearly all actives have a fitted effect of over 50% in size; also: potency is read from the fitted curve at half-maximal effect
Method in brief: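 Cytotoxicity counter screen: CellTiter-Glo luminescence read 30 min after addition, in the same wells as the reporter assay. There, PPARd UAS-bla HEK293H cells (3000/well) were treated 17 h at 37 C with compound and 300 nM L165041.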

[3] = biological target: Peroxisome proliferator-activated receptor delta (Homo sapiens) (UniProt Q03181); test: qHTS assay to identify small molecule antagonists of the peroxisome proliferator-activated receptor delta (PPARd) signaling pathway (AID 743215; active = well fitted inhibition curve with a large enough effect in the signal ratio in the repeat runs, not every such curve was filed as active; the % refers to the signal ratio;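 also: cells stimulated with agonist L165041 at 300 nM final during compound exposure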; also: potency is read from the fitted curve at half-maximal effect)
Method in brief: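 Here, a reporter line (HEK293H, beta-lactamase under a UAS) measures PPARd signaling. Compounds are tested against agonist L165041 at 300 nM final concentration over 17 h at 37 C, with fluorescence read after substrate.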

[4] = biological target: Bile acid receptor (Homo sapiens) (UniProt Q96RI1); test: qHTS assay to identify small molecule antagonists of the farnesoid-X-receptor (FXR) signaling pathway (AID 743217; active = well fitted inhibition curve with a large enough effect in the signal ratio in the repeat runs, not every such curve was filed as active; the % refers to the signal ratio)
Method in brief: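 Test compounds are pin-transferred onto FXR-bla HEK 293T cells, then chenodeoxycholic acid is added at 50 uM final. After 16 h at 37 °C, LiveBLAzer B/G substrate is applied for 2 h at room temperature and fluorescence read.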

[5] = qHTS assay to identify small molecule agonists of the farnesoid-X-receptor (FXR) signaling pathway - cell viability counter screen (AID 743218); also: nearly all actives have a fitted effect of over 45% in size; also: potency is read from the fitted curve at half-maximal effect
Method in brief: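 Quantitative HTS counter screen measuring ATP-based viability via CellTiter-Glo luminescence in HEK 293T cells carrying a UAS-driven beta-lactamase reporter, after 16 h compound exposure at 37 C.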

[6] = biological target: Bile acid receptor (Homo sapiens) (UniProt Q96RI1); test: qHTS assay to identify small molecule agonists of the farnesoid-X-receptor (FXR) signaling pathway (AID 743220; active = well fitted activation curve with a large enough effect in the signal ratio in the repeat runs, not every such curve was filed as active; the % refers to the signal ratio)
Method in brief: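 FXR-UAS-bla HEK 293T cells carrying a UAS-driven beta-lactamase reporter were plated for 5 h at 37C/5% CO2, then exposed to DMSO-dissolved Tox21 10K compounds for 16 h at 37C. A LiveBLAzer B/G FRET substrate was loaded for 2 h at room temperature before fluorescence reading.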

[7] = qHTS assay to identify small molecule antagonists of the farnesoid-X-receptor (FXR) signaling pathway - cell viability counter screen (AID 743221; active = well fitted cell-killing curve with a large enough effect in the repeat runs, not every such curve was filed as active; also: nearly all actives have a fitted effect of over 50% in size)
Method in brief: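 Multiplexed counter screen: viability of FXR-bla HEK 293T cells under agonist stimulation by chenodeoxycholic acid (50 uM, final) and test compound for 16 h at 37 C, measured by CellTiter-Glo luminescence in the reporter wells.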

[8] = qHTS assay to identify small molecule agonists of the vitamin D receptor (VDR) signaling pathway - cell viability counter screen (AID 743224); also: nearly all actives have a fitted effect of over 50% in size; also: potency is read from the fitted curve at half-maximal effect
Method in brief: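 CellTiter-Glo viability readout on VDR-bla cells, measured after 16 h of compound treatment at 37C in the same wells.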

[9] = biological target: Vitamin D3 receptor (Homo sapiens) (UniProt P11473); test: qHTS assay to identify small molecule agonists of the vitamin D receptor (VDR) signaling pathway (AID 743222; calls by dose curve)
Method in brief: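 Tox21 cell reporter format: VDR-bla line, 16 h compound exposure in 5% CO2 at 37C, then fluorescence intensity after 2 h with LiveBLAzer B/G FRET substrate.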

[10] = biological target: Vitamin D3 receptor (Homo sapiens) (UniProt P11473); test: qHTS assay to identify small molecule antagonists of the vitamin D receptor (VDR) signaling pathway (AID 743223; active = well fitted inhibition curve with a large enough effect in the signal ratio in the repeat runs, not every such curve was filed as active; the % refers to the signal ratio)
Method in brief: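 Cells carrying a VDR-driven beta-lactamase reporter (VDR-bla) were co-treated with compound and 3 nM final 1alpha,25-dihydroxyvitamin D3 for 16 h at 37C; reporter activity was measured as FRET substrate fluorescence after 2 h at room temperature.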

Chain of Bile acid receptor (Homo sapiens) (Q96RI1 whole entry, looked up): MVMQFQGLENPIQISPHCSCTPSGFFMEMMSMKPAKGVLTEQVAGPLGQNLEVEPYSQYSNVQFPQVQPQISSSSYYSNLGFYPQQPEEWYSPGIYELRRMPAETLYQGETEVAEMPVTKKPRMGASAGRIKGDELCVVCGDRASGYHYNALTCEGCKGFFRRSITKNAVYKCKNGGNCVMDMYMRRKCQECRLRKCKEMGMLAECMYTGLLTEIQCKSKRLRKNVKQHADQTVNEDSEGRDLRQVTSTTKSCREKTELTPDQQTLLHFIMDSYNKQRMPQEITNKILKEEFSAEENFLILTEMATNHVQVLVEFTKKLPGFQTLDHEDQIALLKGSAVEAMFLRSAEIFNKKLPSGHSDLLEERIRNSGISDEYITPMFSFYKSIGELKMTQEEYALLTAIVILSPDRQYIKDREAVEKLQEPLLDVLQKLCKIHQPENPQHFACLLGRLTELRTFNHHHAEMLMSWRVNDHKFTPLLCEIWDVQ
Chain of Vitamin D3 receptor (Homo sapiens) (P11473 whole entry, looked up): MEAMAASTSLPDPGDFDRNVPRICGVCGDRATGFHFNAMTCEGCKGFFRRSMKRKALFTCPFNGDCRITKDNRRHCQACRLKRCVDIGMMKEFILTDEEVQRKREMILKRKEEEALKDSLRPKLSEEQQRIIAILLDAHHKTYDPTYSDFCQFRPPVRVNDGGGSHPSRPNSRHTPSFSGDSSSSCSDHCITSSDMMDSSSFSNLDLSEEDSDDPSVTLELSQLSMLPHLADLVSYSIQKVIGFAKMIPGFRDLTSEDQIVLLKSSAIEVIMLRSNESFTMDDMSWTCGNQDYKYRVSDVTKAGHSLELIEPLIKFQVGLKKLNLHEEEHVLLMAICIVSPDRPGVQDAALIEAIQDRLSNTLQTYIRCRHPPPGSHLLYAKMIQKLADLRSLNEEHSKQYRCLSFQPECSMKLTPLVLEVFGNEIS
Chain of Peroxisome proliferator-activated receptor delta (Homo sapiens) (Q03181 whole entry, looked up): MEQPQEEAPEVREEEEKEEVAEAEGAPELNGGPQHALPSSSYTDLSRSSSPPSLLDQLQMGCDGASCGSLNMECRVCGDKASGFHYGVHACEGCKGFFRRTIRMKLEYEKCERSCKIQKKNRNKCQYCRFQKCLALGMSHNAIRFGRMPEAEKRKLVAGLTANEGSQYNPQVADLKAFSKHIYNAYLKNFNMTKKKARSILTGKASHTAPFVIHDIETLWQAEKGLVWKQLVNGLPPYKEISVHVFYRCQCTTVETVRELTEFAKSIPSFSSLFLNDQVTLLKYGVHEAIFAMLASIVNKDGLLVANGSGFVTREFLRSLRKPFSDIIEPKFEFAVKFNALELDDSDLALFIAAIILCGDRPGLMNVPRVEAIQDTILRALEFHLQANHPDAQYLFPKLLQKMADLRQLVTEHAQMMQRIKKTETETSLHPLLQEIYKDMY

Fc1cccc(Cl)c1CCl
Potency [1]: inactive | Potency [2]: inactive | Potency [3]: inactive | Potency [4]: inactive | Potency [5]: inactive | outcome [6]: inactive | Potency [7]: inactive | Potency [8]: inactive

Clc1ccc(C(c2ccc(Cl)cc2)C(Cl)(Cl)Cl)cc1
Potency [1]: inactive | Potency [2]: inactive | Potency [3]: inactive | Potency [5]: inactive | outcome [6]: inactive | Potency [7]: inactive | Potency [9]: inactive | Potency [10]: inactive | Potency [8]: 55.3 µM (active) and 43.6 µM (active) and inactive

ClCc1ccc(Cl)cc1Cl
Potency [1]: inactive | Potency [2]: inactive | Potency [3]: inactive | Potency [5]: inactive | Potency [7]: inactive | Potency [9]: inactive | Potency [10]: inactive

BrC(Br)Br
Potency [1]: inactive | Potency [2]: inactive | Potency [3]: inactive | Potency [4]: inactive | Potency [5]: inactive | outcome [6]: inactive | Potency [7]: inactive | Potency [9]: inactive | Potency [8]: inactive

Oc1ccc(C2(c3ccc(O)cc3)CCCCC2)cc1
Potency [1]: inactive | Potency [2]: 46.4 µM (active) | Potency [3]: 46.4 µM (active) | Potency [5]: 23.2 µM (active) | outcome [6]: inactive | Potency [8]: 46.4 µM (active)

O=C(CCCN1CCC2(CC1)C(=O)NCN2c1ccccc1)c1ccc(F)cc1
Potency [1]: inactive | Potency [2]: inactive | Potency [3]: inactive | Potency [4]: inactive | outcome [6]: inactive | Potency [7]: inactive | Potency [9]: inactive | Potency [10]: inactive

OC(c1ccc(Cl)cc1)(c1ccc(Cl)cc1)C(Cl)(Cl)Cl
Potency [1]: inactive | Potency [2]: inactive | Potency [3]: inactive | outcome [6]: inactive | Potency [7]: inactive | Potency [9]: inactive | Potency [10]: inactive

CC(=O)OC1(c2ccccc2)CCN(CCc2ccccc2)CC1
Potency [1]: inactive | Potency [2]: inactive | Potency [3]: inactive | Potency [5]: inactive | Potency [7]: inactive | Potency [8]: inactive

FC(F)(F)c1cccc(C2=CCN(CCc3ccc4ccccc4c3)CC2)c1
Potency [1]: inactive | Potency [2]: inactive | Potency [4]: inactive | Potency [5]: inactive | outcome [6]: inactive | Potency [7]: inactive | Potency [9]: inactive | Potency [10]: inactive
